Measurements as given in PubChem BioAssay (NCATS).
Inconclusive results are not listed. Calls of active or inactive are those of the source. Unless noted, calls follow the shape of the dose curve; as a rule, active = well fitted curve in the direction sought with a large enough effect; inconclusive = small, poorly fitted or top-dose-only effect, or another doubt; inactive = no such curve, though single readings can be large; an effect the other way counts as inactive or inconclusive.

Key:
[1] = AP1 Signaling Pathway (AID 357; active = well fitted curve in either direction with a large enough effect, not every such curve was filed as active)
Method in brief: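 First, ME-180 AP-1-bla cells were cultured overnight at 37 °C in low-serum Opti-MEM. Next, titrated compounds with EC50 EGF were incubated 5 hours. Finally, CCF4 was added for 2.5 hours and the 460/530 nm ratio recorded.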

[2] = NFAT Signaling Pathway (AID 444; active = well fitted curve in either direction with a large enough effect, not every such curve was filed as active); settings: Jurkat NFAT-bla M1, carbachol, beta-lactamase ratio, 5 h
Method in brief: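 Jurkat cells carrying an NFAT-driven β-lactamase reporter and co-transfected muscarinic M1 receptor were treated with compound plus carbachol (1 uM final, an EC50 level) for 5 h at 37 °C. CCF4 loading followed for 1 h at RT; 460/530 nm ratio gave %activity.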

[3] = Stat Signaling Pathway (AID 446; active = well fitted curve in either direction with a large enough effect, not every such curve was filed as active)
Method in brief: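 Reporter line: ME-180 cervical carcinoma, SIE-beta-lactamase. Treatment: compound with 40 pM IL-6, 5 hrs, 37 C, in low-serum OPTI-MEM with 10 mM HEPES pH 7.3. Detection: 460/530 nm fluorescence.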

[4] = biological target: Cytochrome P450 3A4 (Homo sapiens) (UniProt P08684); assay: qHTS Assay for Inhibitors and Substrates of Cytochrome P450 3A4 (AID 884)
Method in brief: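 20 nM human CYP3A4 with 25 uM Luciferin-PPXE (at KM) in 200 mM KPO4, preincubated 10 min with compound; NADPH regeneration started a 60 min RT reaction. Luciferin detected by luminescence, normalized to 57 uM ketoconazole as full inhibition.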

[5] = HEK-293 Cancer Cell Toxicity qHTS against the NCATS CANVASS Library (AID 1347355)
Method in brief: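 Cells at 1000/well were given compound 4 h after plating in an 11-point series. Viability was read by CellTiter-Glo luminescence after 72 h at 37 degrees C.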

[6] = SDT Cancer Cell Toxicity qHTS against the NCATS CANVASS Library (AID 1347365)
Method in brief: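 SDT dog glioma cells (500/well) exposed to an 11-point compound series for 72 hr at 37C, 5% CO2. Cytotoxicity read as ATP content by CellTiterGlo luminescence; bortezomib titration as control.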

[7] = G06 Cancer Cell Toxicity qHTS against the NCATS CANVASS Library (AID 1347368)
Method in brief: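 G06 dog glioma cells, 500 per well, exposed 72 hr at 37C, 5% CO2 to compounds in an 11-point series. Cytotoxicity read as ATP content by CellTiterGlo luminescence.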

[8] = MCF7 Cancer Cell Toxicity qHTS against the NCATS CANVASS Library (AID 1347369)
Method in brief: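 Cytotoxicity was measured as CellTiterGlo luminescence (ATP) after 72 h at 37 °C. The cells were MCF7 at 500 per well, with an 11-point compound concentration series.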

[9] = qHTS for ATAD5 Antagonist screened against the NCATS CANVASS Library (AID 1347370)
Method in brief: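 HEK293T cells with stably integrated ATAD5-luciferase reporter, 2000/well, 5 h attachment; compounds plus 10 µM 5-fluorouridine, 16 h at 37 °C. Luciferase luminescence read, with CellTiter-Fluor viability read first.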

[10] = qHTS for Hypoxia signaling pathway (HIF-1) agonists against the NCATS CANVASS Library (AID 1347375)
Method in brief: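 HRE-bla ME-180 cells (0.5% dialyzed FBS) were pre-incubated 5 hrs at 37C, then exposed to compounds in an 11-point series for 17 hrs. Read-out was CCF4-AM beta-lactamase FRET (460/530 nm emissions), with CellTiter-Glo viability in the same wells.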

[11] = DH5-alpha competent E. coli microbial cell viability qHTS against the NCATS CANVASS Library (AID 1347377); settings: outcome: at 46.1 µM (top of the series)
Method in brief: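 DH5-alpha E. coli suspension was exposed to an 11-point compound series overnight at 37 °C. Viable cells quantified by ATP luminescence (BacTiter-Glo) after 20 min at room temperature.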

[12] = qHTS for Inflammasome Signaling Inhibitors: IL-1-beta AlphaLISA screen against the NCATS CANVASS Library (AID 1347379)
Method in brief: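 THP-1 cells pretreated 1 hr with compound (up to 57.5 uM final), then stimulated with LPS (250 ng/mL final) and ATP (1.25 mM final). Secreted IL-1B measured by AlphaLISA after 16 hr; glyburide as positive control.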

[13] = qHTS for activators of Nrf2/ARE signaling pathway screened against the NCATS CANVASS Library (AID 1347391)
Method in brief: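 ARE-bla HepG2 beta-lactamase reporter cells exposed to compounds for 16 h at 37C; CCF4 substrate 2 h, fluorescence at ex 405 nm, em 460/530 nm. Viability by CellTiter-Glo luminescence.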

[14] = qHTS for inhibitors of ER calcium dysfunction: SERCaMP assay screened against the NCATS CANVASS Library (AID 1347393)
Method in brief: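 qHTS in SH-SY5Y reporter cells: 16 h compound pretreatment, 4 h thapsigargin, then secreted Gaussia luciferase measured by luminescence.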

[15] = qHTS for inhibitors of Wild type Zika virus screened against the NCATS CANVASS Library (AID 1347396)
Method in brief: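 Luminescent CellTiter Glo read-out of virus-induced cytotoxicity, 72 h post-infection, in Vero 766 cells. Compounds were tested at 11 concentrations; uninfected, vehicle-treated wells defined 100% inhibition.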

[16] = qHTS for inhibitors of Rabies Virus screened against the NCATS CANVASS Library (AID 1347402; calls by dose curve)

Sequence of Cytochrome P450 3A4 (Homo sapiens) (P08684 whole entry, looked up): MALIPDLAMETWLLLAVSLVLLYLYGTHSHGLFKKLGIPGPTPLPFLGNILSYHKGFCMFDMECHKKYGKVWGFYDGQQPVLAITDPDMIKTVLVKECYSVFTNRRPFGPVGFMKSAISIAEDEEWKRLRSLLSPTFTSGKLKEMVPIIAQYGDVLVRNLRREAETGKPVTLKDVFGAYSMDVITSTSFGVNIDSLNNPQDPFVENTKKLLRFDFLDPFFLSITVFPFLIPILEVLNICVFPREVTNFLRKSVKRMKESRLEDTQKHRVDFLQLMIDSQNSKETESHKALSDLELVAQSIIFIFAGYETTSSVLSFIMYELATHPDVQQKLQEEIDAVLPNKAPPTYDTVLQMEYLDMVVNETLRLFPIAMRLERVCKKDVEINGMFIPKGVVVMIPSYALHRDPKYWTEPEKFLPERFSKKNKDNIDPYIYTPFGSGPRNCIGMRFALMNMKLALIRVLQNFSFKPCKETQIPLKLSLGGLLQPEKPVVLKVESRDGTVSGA

C=CCN1CC[C@@]23c4c5ccc(O)c4O[C@H]2/C(=N\N=C2/CC[C@@]4(O)[C@H]6Cc7ccc(O)c8c7[C@@]4(CCN6CC=C)[C@@H]2O8)CC[C@]3(O)[C@@H]1C5
inactive: outcome [1] | activity change, negative = inhibition ([2]; at 38 µM (top of the series)) -21.2%

C/C(O)=C(/C#N)C(=O)Nc1cc(Br)ccc1Br
inactive: outcome [1] | activity change, negative = inhibition ([2]; at 38 µM (top of the series)) 6.53% | outcome [3]

N[C@@]1(C(=O)O)CC[C@H](C(=O)O)C1
inactive: Potency [4]

CN1CCN(C(=O)O[C@@H]2c3nccnc3C(=O)N2c2ccc(Cl)cn2)CC1
inactive: outcome [1] | activity change, negative = inhibition ([2]; at 38 µM (top of the series)) -27.2% | outcome [3]

O=C1NCN(c2ccccc2)C12CCN(C[C@H]1COc3ccccc3O1)CC2
inactive: outcome [1] | activity change, negative = inhibition ([2]; at 38 µM (top of the series)) 1.71% | outcome [3]

CN1C(=O)CCS(=O)(=O)[C@H]1c1ccc(Cl)cc1
inactive: outcome [1] | activity change, negative = inhibition ([2]; at 38 µM (top of the series)) 2.77% | outcome [3] | Potency [4]

NC[C@H](CP(=O)(O)O)c1ccc(Cl)cc1
inactive: outcome [1] | activity change, negative = inhibition ([2]; at 38 µM (top of the series)) 3.15% | outcome [3] | Potency [4]

CCOC(=O)c1ncn2c1[C@H]1CCCN1C(=O)c1cc(OC)ccc1-2
inactive: outcome [1] | activity change, negative = inhibition ([2]; at 38 µM (top of the series)) 7.15% | outcome [3] | Potency [4]

CN1C[C@H](CNC(=O)OCc2ccccc2)C[C@H]2c3cccc4c3c(cn4C)C[C@@H]21
inactive: activity change, negative = inhibition ([2]; at 17.2 µM (top of the series)) -3.47% | outcome [3]

N[C@H](C(=O)O)c1cc(=O)[nH]o1
inactive: outcome [1] | activity change, negative = inhibition ([2]; at 38 µM (top of the series)) 2.26% | Potency [4]

CC(C)n1cnc2c(C(=O)N[C@H]3CN4CCC3CC4)cc(Cl)cc21
inactive: Potency [4]

CCCCC1(C2CCCC2)Cc2cc(OCCCC(=O)O)c(Cl)c(Cl)c2C1=O (centres undefined)
inactive: Potency [4]

CC(C)(c1ccc(OCC2CO2)cc1)c1ccc(OCC2CO2)cc1 (centres undefined)
inactive: Potency [4]

N#CC(C#N)=NNc1ccc(OC(F)(F)F)cc1
active: Potency [4] 5.01 µM

CC(C)(C)c1o[nH]c(=O)c1C[C@H](N)C(=O)O
inactive: outcome [1] | activity change, negative = inhibition ([2]; at 38 µM (top of the series)) -2.55% | outcome [3]

CCOC(=O)c1ncn2c1CN(C)C(=O)c1cc(N=[N+]=[N-])ccc1-2
inactive: Potency [4]

O[C@H]1CCCC[C@H]1N1CCC(c2ccccc2)CC1
inactive: outcome [1] | outcome [3]

NC[C@@H](CC(=O)O)c1ccc(Cl)cc1
inactive: outcome [1] | activity change, negative = inhibition ([2]; at 17.2 µM (top of the series)) -1.76% | activity change, negative = inhibition ([2]; at 38 µM (top of the series)) -6.39% | outcome [3]

CCN1C[C@]2(C)CC[C@H](O)[C@@]34C5C[C@@H]6[C@@H](OC)C[C@@](O)(C5[C@H]6O)[C@@H](CC23)[C@@H]14 (some centres undefined)
inactive: Potency [4]

C=CCN1CC[C@]23c4c5ccc(O)c4O[C@@H]2C(=O)CC[C@]3(O)[C@H]1C5
inactive: outcome [1] | activity change, negative = inhibition ([2]; at 17.2 µM (top of the series)) -9.64% | outcome [3]

CN1[C@@H]2CC[C@H]1CC(OC(=O)N1Cc3ccccc3NC1=O)C2 (some centres undefined)
inactive: Potency [4]

CO[C@@H](/C=C/CC/C=C/C(=O)O)[C@@H](O)[C@H](C)[C@@H](O)/C(C)=C/[C@H](C)C(=O)CCCC1CC(=O)NC(=O)C1
inactive: Potency [5] | Potency [6] | Potency [7] | Potency [8] | Potency [9] | Potency [10] | outcome [11] | Potency [12] | Potency [13] | Potency [14] | Potency [15] | outcome [16]

CC1=CC2CC[C@@H]3[C@@H](C)C[C@H](C)[C@@H](C1)N23 (some centres undefined)
inactive: Potency [5] | Potency [6] | Potency [7] | Potency [8] | Potency [9] | Potency [10] | Potency [12] | Potency [13] | Potency [14] | Potency [15] | outcome [16]

CC1=CC(=O)C2=C(C)C[C@H](O)[C@@H]3[C@H](OC(=O)[C@@H]3C)[C@@H]12
active: Potency [13] 13.2 µM | Potency [14] 34.3 µM
inactive: Potency [5] | Potency [6] | Potency [7] | Potency [8] | Potency [9] | outcome [11] | Potency [15] | outcome [16]

CC[N@@+]1([O-])C[C@]2(C)CC[C@@H](O)[C@@]34C5C[C@H]6CC[C@@]5(C(C[C@H]23)C41)[C@H](O)[C@@]6(O)CO (some centres undefined)
inactive: Potency [5] | Potency [6] | Potency [7] | Potency [8] | Potency [9] | Potency [10] | outcome [11] | Potency [12] | Potency [13] | Potency [14] | Potency [15] | outcome [16]

C[C@@H]1CC[C@@H](c2ccoc2)N2C[C@@]3(CC[C@@H]12)CS[C@@]1(CC[C@H]2[C@H](C)CC[C@@H](c4ccoc4)N2[C@@H]1O)C3
active: Potency [5] 7.43 µM | Potency [6] 6.62 µM | Potency [7] 7.43 µM | Potency [8] 11.7 µM | Potency [10] 8.38 µM | Potency [12] 8.63 µM
inactive: outcome [11]

CCCC(=O)OCC[N+](C)(C)C
inactive: outcome [1] | activity change, negative = inhibition ([2]; at 17.2 µM (top of the series)) 5.08% | outcome [3]

COc1ccc(C23Oc4cc(OC)cc(OC)c4[C@](O)([C@H](c4ccccc4)C2C(=O)NCCCCNC(=O)c2ccccc2)[C@@H]3O)cc1 (some centres undefined)
inactive: Potency [5] | Potency [6] | Potency [7] | Potency [8] | Potency [9] | Potency [10] | outcome [11] | Potency [12] | Potency [15] | outcome [16]

CNCCc1ccc(O)cc1
inactive: Potency [5] | Potency [6] | Potency [7] | Potency [8] | Potency [9] | Potency [10] | outcome [11] | Potency [12] | Potency [13] | Potency [14] | Potency [15] | outcome [16]

CCN1C[C@]2(C)CC[C@@H](O)[C@]34C1[C@H](C[C@H]23)C12CCC(CC14)[C@](O)(CO)[C@H]2O (some centres undefined)
inactive: Potency [5] | Potency [6] | Potency [7] | Potency [8] | Potency [9] | Potency [10] | outcome [11] | Potency [12] | Potency [13] | Potency [14] | outcome [16]

CCC(=O)CCCCC[C@@H]1NC(=O)[C@H]2CCCCN2C(=O)[C@H]([C@@H](C)CC)NC(=O)[C@H](Cc2cn(OC)c3ccccc23)NC1=O
active: Potency [5] 0.935 µM | Potency [6] 1.05 µM | Potency [7] 0.743 µM
inactive: Potency [8] | Potency [9] | Potency [10] | outcome [11] | Potency [13] | Potency [14]

CC[C@@H]1CN2CC[C@@]3(O)C(=Nc4cccc(OC)c43)[C@@H]2C[C@@H]1/C(=C\OC)C(=O)OC
inactive: Potency [7] | Potency [8] | Potency [9] | Potency [10] | outcome [11] | Potency [12] | Potency [13] | Potency [15] | outcome [16]

O=C1Nc2ccccc2C2(CCN(CCc3ccc(C(F)(F)F)cc3)CC2)O1
inactive: Potency [4]

Oc1ccc2c3c1O[C@H]1c4oc5ccccc5c4C[C@]4(O)[C@H](C2)N(CC2CC2)CC[C@@]314
inactive: outcome [1] | activity change, negative = inhibition ([2]; at 38 µM (top of the series)) -24.9%

CC(C)C[C@H]1C(=O)N2CCCC2[C@]2(O)O[C@](NC(=O)[C@@H]3C=C4c5cccc6[nH]cc(c56)CC4N(C)C3)(C(C)C)C(=O)N12 (some centres undefined)
active: Potency [4] 1 µM

O=C(Cc1ccc(Cl)c(Cl)c1)N1CCCC[C@H]1CN1CCCC1
inactive: outcome [1] | outcome [3]
active: Potency [4] 7.94 µM

N#CC(C#N)=Cc1ccc([N+](=O)[O-])c(O)c1
inactive: outcome [3]

COC(=O)C1=C2Nc3ccccc3[C@@]23CCN2CC(C(C)=O)C1C[C@H]23 (some centres undefined)
active: Potency [14] 17.2 µM
inactive: Potency [5] | Potency [6] | Potency [7] | Potency [8] | Potency [9] | Potency [10] | outcome [11] | Potency [12] | Potency [13] | Potency [15] | outcome [16]
